# In PubChem BioAssay (NCATS):
# Values joined by “and” are separate entries in the source; they are usually repeats but may differ in a detail not shown here. Identical values can stand only once. Values without a mark were called inactive. Results filed as inconclusive are left out. Entries that show only a call come without a potency. Active and inactive are the calls of the source. Unless noted, calls come from the whole dose curve; as a rule, active = well fitted curve in the direction sought with a large enough effect; inconclusive = small, poorly fitted or top-dose-only effect, or another doubt; inactive = no such curve, though single readings can be large; an effect the other way counts as inactive or inconclusive.
# Legend:
# [1] = target: Cytochrome P450 3A4 (Homo sapiens) (UniProt P08684); experiment: qHTS Assay for Activators of Cytochrome P450 3A4 (AID 885); note: nearly all actives have a fitted effect of over 65% in size; note: potency is the fitted concentration of half-maximal effect
# Cytochrome P450 3A4 (Homo sapiens), sequence (P08684 whole entry, looked up): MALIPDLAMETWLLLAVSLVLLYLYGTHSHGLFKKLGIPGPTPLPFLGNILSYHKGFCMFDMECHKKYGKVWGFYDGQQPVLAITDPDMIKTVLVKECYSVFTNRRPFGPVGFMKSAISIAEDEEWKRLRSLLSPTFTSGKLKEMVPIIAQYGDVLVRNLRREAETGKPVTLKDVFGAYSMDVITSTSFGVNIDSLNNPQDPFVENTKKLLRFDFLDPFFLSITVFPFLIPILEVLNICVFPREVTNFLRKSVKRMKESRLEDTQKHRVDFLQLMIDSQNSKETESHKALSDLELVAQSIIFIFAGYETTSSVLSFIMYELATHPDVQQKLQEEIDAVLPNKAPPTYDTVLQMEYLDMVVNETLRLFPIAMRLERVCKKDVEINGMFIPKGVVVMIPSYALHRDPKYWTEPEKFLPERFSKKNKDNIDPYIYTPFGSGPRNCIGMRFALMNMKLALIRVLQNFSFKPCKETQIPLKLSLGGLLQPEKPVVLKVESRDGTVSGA
# How it was run: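 Using 20nM recombinant human CYP3A4 in potassium phosphate (200mM), substrate Luciferin-PPXE at 25uM, luminescent luciferin detection followed a 60-min RT NADPH reaction; data scaled to 57 uM ketoconazole.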
# [2] = target: Cytochrome P450 2D6 (Homo sapiens) (UniProt P10635); experiment: qHTS Assay for Inhibitors and Substrates of Cytochrome P450 2D6 (AID 891); note: nearly all actives have a fitted effect of over 60% in size; note: potency is the fitted concentration of half-maximal effect
# Cytochrome P450 2D6 (Homo sapiens), sequence (P10635 whole entry, looked up): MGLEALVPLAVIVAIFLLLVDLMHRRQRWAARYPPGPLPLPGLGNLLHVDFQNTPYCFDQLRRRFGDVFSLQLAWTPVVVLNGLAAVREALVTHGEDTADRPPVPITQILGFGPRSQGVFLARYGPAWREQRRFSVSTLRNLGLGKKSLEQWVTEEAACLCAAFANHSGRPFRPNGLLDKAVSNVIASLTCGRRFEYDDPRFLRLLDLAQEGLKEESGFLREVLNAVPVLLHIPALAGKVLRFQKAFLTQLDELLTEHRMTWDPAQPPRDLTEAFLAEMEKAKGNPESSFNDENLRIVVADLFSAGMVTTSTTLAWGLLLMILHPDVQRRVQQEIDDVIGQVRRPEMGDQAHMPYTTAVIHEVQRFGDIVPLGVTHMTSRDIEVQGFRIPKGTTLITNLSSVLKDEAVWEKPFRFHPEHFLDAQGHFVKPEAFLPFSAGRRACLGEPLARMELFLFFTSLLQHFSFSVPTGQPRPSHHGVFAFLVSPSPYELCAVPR
# How it was run: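 Luminescent read-out of luciferin formed by 5 nM human CYP2D6 demethylating 30 uM Luciferin-ME EGE (Km level) over 60 min at room temperature after NADPH regeneration addition. Data normalized to full inhibition by 1.43 uM quinidine.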
# [3] = target: Muscarinic acetylcholine receptor M1 (Rattus norvegicus) (UniProt P08482); experiment: qHTS Assay for Antagonists of Acetylcholine Muscarinic M1 Receptor: Measurement of IP-One Response (AID 944); note: nearly all actives have a fitted effect of over 75% in size; note: potency is the fitted concentration of half-maximal effect
# Muscarinic acetylcholine receptor M1 (Rattus norvegicus), sequence (P08482 whole entry, looked up): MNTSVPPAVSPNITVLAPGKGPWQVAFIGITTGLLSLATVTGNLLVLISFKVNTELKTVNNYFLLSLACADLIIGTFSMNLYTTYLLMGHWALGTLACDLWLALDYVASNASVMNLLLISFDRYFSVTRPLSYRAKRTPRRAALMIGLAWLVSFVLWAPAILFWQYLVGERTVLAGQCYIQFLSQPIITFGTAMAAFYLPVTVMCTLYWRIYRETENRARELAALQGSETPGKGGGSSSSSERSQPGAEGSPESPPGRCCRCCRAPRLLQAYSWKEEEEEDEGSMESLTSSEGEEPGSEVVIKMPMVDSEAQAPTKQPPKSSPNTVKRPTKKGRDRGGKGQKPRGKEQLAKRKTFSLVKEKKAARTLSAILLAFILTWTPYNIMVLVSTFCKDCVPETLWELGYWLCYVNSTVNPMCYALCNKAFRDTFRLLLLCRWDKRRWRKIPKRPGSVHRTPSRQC
# How it was run: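 Antagonism was measured as loss of carbachol-driven (EC80) IP1 accumulation in CHO cells carrying rat M1, using a homogeneous IP-One TR-FRET kit read at 620 and 665 nm.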
# [4] = qHTS Assay for Identification of Small Molecule Antagonists for Thrombopoietin (TPO) Signaling Pathway (AID 918); settings: TPO-dependent cell signaling reporter, antagonist mode; note: potency is the fitted concentration of half-maximal effect; nearly all actives have a fitted effect of over 60% in size
# How it was run: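 Antagonist mode at EC50 TPO (26 pM) in IL-3-free medium; murine Ba/F3 cells with human TPO receptor and GPIIb-promoter luciferase, 24 hrs at 37 C before luminescent detection.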
# [5] = target: Pyruvate kinase PKM (Homo sapiens) (UniProt P14618); experiment: qHTS Assay for Inhibitors of Human Muscle Pyruvate Kinase (AID 958)
# Pyruvate kinase PKM (Homo sapiens), sequence (P14618 whole entry, looked up): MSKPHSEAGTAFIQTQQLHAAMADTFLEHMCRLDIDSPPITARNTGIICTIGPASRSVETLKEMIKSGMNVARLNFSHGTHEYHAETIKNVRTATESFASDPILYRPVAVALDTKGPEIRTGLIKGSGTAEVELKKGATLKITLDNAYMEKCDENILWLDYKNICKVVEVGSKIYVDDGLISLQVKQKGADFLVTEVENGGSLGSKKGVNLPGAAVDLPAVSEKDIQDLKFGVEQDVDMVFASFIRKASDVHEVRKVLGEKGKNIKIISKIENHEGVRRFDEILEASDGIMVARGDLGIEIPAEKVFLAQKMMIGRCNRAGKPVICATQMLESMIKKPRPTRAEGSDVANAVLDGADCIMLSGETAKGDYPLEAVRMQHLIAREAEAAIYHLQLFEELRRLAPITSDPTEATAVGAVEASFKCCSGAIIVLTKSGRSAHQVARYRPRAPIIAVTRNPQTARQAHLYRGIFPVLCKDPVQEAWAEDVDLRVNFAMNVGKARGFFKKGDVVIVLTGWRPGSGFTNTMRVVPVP
# How it was run: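 Human PKM2 activity is measured as ATP generation, detected by luciferase-coupled luminescence. The enzyme (0.1 nM) acts on 0.5 mM PEP and 0.1 mM ADP for 1 h at ambient temperature; data are normalized to uninhibited and full-inhibition wells.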
# [6] = target: Alpha-galactosidase A (Homo sapiens) (UniProt P06280); experiment: Counterscreen for Glucocerebrosidase Inhibitors: qHTS Assay for Human alpha-Galactosidase at pH 4.5 (AID 992)
# Alpha-galactosidase A (Homo sapiens), sequence (P06280 whole entry, looked up): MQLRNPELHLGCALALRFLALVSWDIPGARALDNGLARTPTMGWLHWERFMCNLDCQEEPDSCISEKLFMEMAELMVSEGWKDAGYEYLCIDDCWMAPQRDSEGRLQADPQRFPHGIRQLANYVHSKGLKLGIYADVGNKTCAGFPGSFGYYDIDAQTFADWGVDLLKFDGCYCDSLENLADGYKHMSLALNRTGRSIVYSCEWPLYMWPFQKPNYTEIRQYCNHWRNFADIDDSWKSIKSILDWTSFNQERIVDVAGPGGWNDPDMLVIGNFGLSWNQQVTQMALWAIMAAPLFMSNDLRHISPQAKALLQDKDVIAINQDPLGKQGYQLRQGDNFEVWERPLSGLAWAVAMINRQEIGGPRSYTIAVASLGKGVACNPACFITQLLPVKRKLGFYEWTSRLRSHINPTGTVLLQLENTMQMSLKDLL
# How it was run: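 Each compound is preincubated briefly with 2 nM enzyme before substrate addition (80 uM); plates then sit 20 min at ambient temperature, are quenched with 1M NaOH/1M glycine, and read fluorometrically.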
# [7] = target: DNA dC->dU-editing enzyme APOBEC-3G (Homo sapiens) (UniProt Q9HC16); experiment: qHTS for inhibitors of Vif-A3G interactions: Validation (AID 588379)
# DNA dC->dU-editing enzyme APOBEC-3G (Homo sapiens), sequence (Q9HC16 whole entry, looked up): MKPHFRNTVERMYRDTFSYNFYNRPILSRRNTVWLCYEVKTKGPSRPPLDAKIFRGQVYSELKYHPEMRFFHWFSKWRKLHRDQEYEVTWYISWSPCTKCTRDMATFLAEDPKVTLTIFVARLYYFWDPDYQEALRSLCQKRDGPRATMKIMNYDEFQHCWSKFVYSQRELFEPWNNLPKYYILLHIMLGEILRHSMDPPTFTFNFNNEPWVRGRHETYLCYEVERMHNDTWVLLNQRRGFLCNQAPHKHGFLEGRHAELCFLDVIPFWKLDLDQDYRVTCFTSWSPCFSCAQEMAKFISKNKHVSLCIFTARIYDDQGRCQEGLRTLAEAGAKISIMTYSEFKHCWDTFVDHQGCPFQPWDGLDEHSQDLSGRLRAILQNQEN
# How it was run: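 Yellow fluorescence (Ex 488, Em 500-530) of Vif-coexpressing HeLa A3G-eYFP cells, scanned by Acumen cytometer, reports blocked A3G degradation. Cells plated at 700/well overnight at 37 deg C before compound addition, then a further overnight compound incubation at 37 deg C.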
# [8] = qHTS Assay for Identification of Small Molecule Antagonists for NFkB Signaling Pathway (AID 895; active = well fitted inhibition curve with a large enough effect in the signal ratio, with a control signal flat, not every such curve was filed as active; the % refers to the signal ratio; note: potency is the fitted concentration of half-maximal effect)
# How it was run: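 ME-180 NFkB-bla cells (beta-lactamase under NFkB response element), plated overnight, treated with compound then 10 pM TNF alpha (about EC50) for 5 hrs at 37 C. LiveBLAzer FRET read at 460/530 nm emission, 405 nm excitation.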
# [9] = target: alpha-glucosidase (Oryza sativa, rice) (UniProt Q653V4); experiment: Counterscreen for Glucocerebrosidase Inhibitors: qHTS Assay for Rice alpha-Glucosidase at pH 5.0 (AID 997)
# How it was run: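 Endpoint fluorogenic assay at pH 5.0: compounds (0.7 nM to 77 uM) titrated against 4 nM rice enzyme and 400 uM 4-MU-alpha-glucoside for 20 min at room temperature; NaOH/glycine stop, read ex 365/em 440 nm, Hill-fitted AC50.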
# [10] = qHTS Assay for Identification of Small Molecule Agonists for Hypoxia Response Element Signaling Pathway (AID 914; active = well fitted activation curve with a large enough effect in the signal ratio, with a control signal flat, not every such curve was filed as active; the % refers to the signal ratio); settings: ME-180 (cervical carcinoma) HRE-bla reporter, beta-lactamase ratio, CoCl2, 17 h; activation: stronger effect = higher value
# How it was run: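 HRE-bla ME-180 cells, overnight plating in Opti-MEM with 0.5% dialyzed FBS; cpd titration + EC50 CoCl2, 17 h, 37 degrees Celsius; CCF4 2.5 h RT; 460/530 nm ratio; AC50.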
# [11] = target: Muscarinic acetylcholine receptor M1 (Rattus norvegicus) (UniProt P08482); experiment: qHTS Assay for Antagonists of Acetylcholine Muscarinic M1 Receptor: Kinetic Measurement of Intracellular Calcium Response (AID 943); note: nearly all actives have a fitted effect of over 75% in size; note: potency is the fitted concentration of half-maximal effect
# How it was run: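 Quantitative HTS in CHO-M1 (rat receptor) cells: 10 min compound exposure ahead of 100 nM carbachol, Fluo-4 fluorescence followed 4 min, value expressed as peak-to-basal ratio.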
# [12] = target: Cytochrome P450 2C9 (Homo sapiens) (UniProt P11712); experiment: qHTS Assay for Inhibitors and Substrates of Cytochrome P450 2C9 (AID 883); note: nearly all actives have a fitted effect of over 60% in size
# Cytochrome P450 2C9 (Homo sapiens), sequence (P11712 whole entry, looked up): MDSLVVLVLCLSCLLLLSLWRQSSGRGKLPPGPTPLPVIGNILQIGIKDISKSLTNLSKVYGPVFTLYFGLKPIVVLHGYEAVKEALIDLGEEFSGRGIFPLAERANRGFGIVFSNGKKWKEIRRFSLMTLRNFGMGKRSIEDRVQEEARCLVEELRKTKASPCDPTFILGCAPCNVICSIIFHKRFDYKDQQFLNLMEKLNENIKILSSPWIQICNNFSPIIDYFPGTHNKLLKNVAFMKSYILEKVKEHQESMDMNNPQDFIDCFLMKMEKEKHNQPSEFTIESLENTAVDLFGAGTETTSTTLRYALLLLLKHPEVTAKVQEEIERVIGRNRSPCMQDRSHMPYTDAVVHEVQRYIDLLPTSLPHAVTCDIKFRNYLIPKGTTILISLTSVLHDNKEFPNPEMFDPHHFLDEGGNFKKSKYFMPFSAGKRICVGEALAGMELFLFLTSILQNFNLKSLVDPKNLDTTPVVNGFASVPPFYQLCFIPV
# How it was run: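 Signal: luciferase luminescence reporting luciferin produced by CYP2C9. Conditions: 10nM enzyme, Luciferin-H 100uM at KM, 25mM KPO4, 37C, 60 min NADPH-driven reaction. Reference: 57uM sulphaphenazole as 100% inhibition.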
# [13] = target: Cytochrome P450 3A4 (Homo sapiens) (UniProt P08684); experiment: qHTS Assay for Inhibitors and Substrates of Cytochrome P450 3A4 (AID 884); note: nearly all actives have a fitted effect of over 50% in size; note: potency is the fitted concentration of half-maximal effect
# How it was run: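 Luminescent readout of luciferin produced by CYP3A4 (20 nM) dealkylation of Luciferin-PPXE, 25 uM (its KM). NADPH-driven reaction ran 60 min at RT after 10 min compound preincubation; data scaled to 57 uM ketoconazole as 100% inhibition.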
# [14] = target: Cytochrome P450 2C19 (Homo sapiens) (UniProt P33261); experiment: qHTS Assay for Inhibitors and Substrates of Cytochrome P450 2C19 (AID 899); note: nearly all actives have a fitted effect of over 60% in size
# Cytochrome P450 2C19 (Homo sapiens), sequence (P33261 whole entry, looked up): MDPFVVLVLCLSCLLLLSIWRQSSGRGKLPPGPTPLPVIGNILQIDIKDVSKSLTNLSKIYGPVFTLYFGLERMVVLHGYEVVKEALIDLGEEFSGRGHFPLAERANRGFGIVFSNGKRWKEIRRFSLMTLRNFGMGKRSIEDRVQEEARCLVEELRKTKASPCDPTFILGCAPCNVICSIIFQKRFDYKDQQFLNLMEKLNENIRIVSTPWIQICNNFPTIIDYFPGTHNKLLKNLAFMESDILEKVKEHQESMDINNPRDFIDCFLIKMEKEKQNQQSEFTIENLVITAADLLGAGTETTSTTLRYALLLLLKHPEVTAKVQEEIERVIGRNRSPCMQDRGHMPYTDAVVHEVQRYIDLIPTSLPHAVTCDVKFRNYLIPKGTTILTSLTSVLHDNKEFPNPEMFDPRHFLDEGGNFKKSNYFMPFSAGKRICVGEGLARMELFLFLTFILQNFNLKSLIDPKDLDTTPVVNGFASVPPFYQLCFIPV
# How it was run: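 Signal comes from luciferase acting on luciferin released by CYP2C19-mediated hydroxylation of Luciferin-H EGE, 10uM (KM). Assay mix: 5nM enzyme, 50mM KPO4; 60 min at 37C with NADPH regeneration. Data normalized against 57uM ketoconazole.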
# [15] = Confirmation and Secondary Assay for Modulators of Hemoglobin Beta Chain Splicing at IVS2 654 locus (AID 910);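 note: HeLa cells stably carrying EGFP split by mutant beta-globin IVS2-654 intron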
# How it was run: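 HeLa cells stably expressing EGFP interrupted by β-globin IVS2-654 intron, seeded overnight in Opti-MEM/2% FCS, then treated 2 days at 37 °C. Restored splicing read as total peak GFP intensity per well by laser scanning cytometry (488 nm excitation, 500–520 nm emission); 500 nM antisense PNA as control.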
# [16] = Confirmation and Secondary Assay for Modulators of Hemoglobin Beta Chain Splicing at IVS2 705 locus (AID 930);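 note: HeLa cells stably expressing the EGFP-705 splicing reporter; GFP fluorescence per well restored by corrected splicing of the IVS2-705 intron in EGFP; series mostly up to about 46 µM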
# How it was run: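 Read-out: total peak GFP fluorescence per well (488 nm excitation, 500-520 nm emission) by laser-scanning cytometry. Cells: HeLa EGFP-705 splicing reporter, 2 days compound exposure in Optimem/2% FCS.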
# [17] = target: Tyrosyl-DNA phosphodiesterase 1 (Homo sapiens) (UniProt Q9NUW8); experiment: Confirmation Assay for Inhibitors of Tyrosyl-DNA Phosphodiesterase (TDP1) (AID 489007); settings: recombinant human TDP1 enzymatic activity, dose-response; note: potency is the fitted concentration of half-maximal effect; nearly all actives have a fitted effect of over 40% in size
# Tyrosyl-DNA phosphodiesterase 1 (Homo sapiens), sequence (Q9NUW8 whole entry, looked up): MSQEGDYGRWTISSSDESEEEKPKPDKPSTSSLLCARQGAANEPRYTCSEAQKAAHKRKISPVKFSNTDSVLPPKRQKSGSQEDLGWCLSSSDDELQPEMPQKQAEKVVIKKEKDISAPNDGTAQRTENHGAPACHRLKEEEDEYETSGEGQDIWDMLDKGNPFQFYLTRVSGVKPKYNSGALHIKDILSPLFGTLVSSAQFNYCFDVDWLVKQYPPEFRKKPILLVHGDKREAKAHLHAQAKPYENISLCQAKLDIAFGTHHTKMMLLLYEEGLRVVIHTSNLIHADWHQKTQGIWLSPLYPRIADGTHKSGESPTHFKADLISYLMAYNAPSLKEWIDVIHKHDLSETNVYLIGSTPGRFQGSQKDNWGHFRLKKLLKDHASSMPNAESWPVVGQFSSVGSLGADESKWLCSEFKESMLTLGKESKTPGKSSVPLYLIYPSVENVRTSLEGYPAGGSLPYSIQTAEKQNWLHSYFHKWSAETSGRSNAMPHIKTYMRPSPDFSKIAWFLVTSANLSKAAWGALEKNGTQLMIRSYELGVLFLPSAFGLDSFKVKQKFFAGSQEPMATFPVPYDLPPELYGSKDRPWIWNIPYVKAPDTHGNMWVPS
# How it was run: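 Loss of AlphaScreen signal reports Tdp1 cleavage of a dual-labelled DNA substrate. Conditions: 1 nM E. coli-derived enzyme, 15 nM substrate, 15 min compound preincubation, 5 min reaction, 10 min bead incubation, all at room temperature.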
smiles,measurement,setting,value
CN1Cc2c(N)cccc2[C@H](c2ccccc2)C1,Potency,[1],inactive
same,Potency,[2],6.31 µM (active)
same,Potency,[3],inactive
CN1CCc2cccc3c2[C@@H]1Cc1ccc(O)c(O)c1-3,Potency,[2],inactive
same,Potency,[4],12.6 µM (active)
same,Potency,[3],inactive
same,outcome,[5],inactive
same,outcome,[6],inactive
same,outcome,[7],inactive
CN(C)CC[C@H](c1ccc(Br)cc1)c1ccccn1,outcome,[6],inactive
C=CCc1ccccc1OC[C@H](O)CNC(C)C,Potency,[2],6.31 µM (active)
same,Potency,[8],3.16 µM (active)
same,Potency,[3],inactive
same,outcome,[9],inactive
CC(C)(Oc1ccc([C@@H]2CC2(Cl)Cl)cc1)C(=O)O,Potency,[8],inactive
same,activation,[10],-18.9%
C[C@@H](CN(C)C)CN1c2ccccc2CCc2ccccc21,Potency,[2],5.01 µM (active)
same,Potency,[11],0.141 µM (active)
same,Potency,[3],0.126 µM (active)
same,outcome,[6],inactive
C[C@H](NCCc1ccc(O)cc1)[C@@H](O)c1ccc(O)cc1,Potency,[8],inactive
same,Potency,[11],12.6 µM (active)
O[C@@](CCN1CCCCC1)(c1ccccc1)C1CCCCC1,Potency,[1],inactive
same,Potency,[2],5.01 µM (active) and 1.26 µM (active)
same,outcome,[9],inactive
COCCc1ccc(OC[C@H](O)CNC(C)C)cc1,Potency,[8],inactive
same,outcome,[6],inactive
COc1c(O)cc2c(c1O)[C@@H]1O[C@@H](CO)[C@@H](O)[C@@H](O)[C@@H]1OC2=O,activation,[10],14.6%
CCN1CCC[C@@H]1CNC(=O)c1cc(S(N)(=O)=O)ccc1OC,Potency,[12],inactive
same,Potency,[13],inactive
same,Potency,[2],inactive
same,Potency,[8],inactive
same,Potency,[14],inactive
same,outcome,[6],inactive
CC(C)NC[C@H](O)c1cc(O)cc(O)c1,outcome,[6],inactive
same,outcome,[9],inactive
CN(C)[C@@H]1C(=O)C(C(N)=O)=C(O)[C@]2(O)C(=O)C3=C(O)c4c(O)ccc(Cl)c4[C@H](O)[C@H]3C[C@@H]12,Potency,[12],inactive
same,Potency,[8],inactive
same,Potency,[11],inactive
same,Potency,[3],inactive
same,outcome,[9],inactive
Cc1cnc(CNc2nc(-c3ccc(N(C)C)cc3)nc3ccccc23)cn1,Potency,[13],5.01 µM (active)
same,Potency,[1],inactive
same,Potency,[15],inactive
same,outcome,[16],inactive
CC(CCC(=O)O)C1CCC2C3C(O)C[C@@H]4CC(O)CC[C@@]4(C)C3CC[C@@]12C (stereo not given in full),Potency,[15],inactive
same,outcome,[16],inactive
CC(=O)Oc1c(C)c(C)c2c(c1C)CCC(C)(CCCC(C)CCCC(C)CCCC(C)C)O2 (stereo not given),Potency,[13],inactive
same,Potency,[15],inactive
same,outcome,[16],inactive
same,outcome,[7],inactive
C/C=C\C(=O)N(CC)c1ccccc1C,Potency,[13],inactive
same,Potency,[1],7.94 µM (active)
O=c1[nH]cnc2c1ncn2C1OC(CO)C(O)C1O (stereo not given),Potency,[13],inactive
same,Potency,[15],inactive
same,outcome,[16],inactive
same,outcome,[7],inactive
CO/N=C(/C(=O)NC1C(=O)N2C(C(=O)O)=C(CSc3nc(=O)c(O)nn3C)CSC12)c1csc(N)n1 (stereo not given),Potency,[15],inactive
same,outcome,[16],inactive
same,Potency,[17],1.78 µM (active) and 12.6 µM (active)
